Consider 93 molecules from PubChem BioAssay AID868 (SRMLSC, 2007).

About 3,500 (1.8%) of roughly 190,000 compounds were called active.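 How the source made its calls: active means inhibition above a set limit, 3 SD over mean compound inhibition (cut at about 8.4% in these data); inactive means the rest.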 This excerpt belongs to a sample that is enriched for actives.

This assay can be described thus: RAM signaling blockers in budding yeast – dse1pr::URA3 reporter, 5-FOA selection, primary screen (AID 868).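 Further: 0% = DMSO-only wells with no growth and 100% = 10 µM 1-NA-PP1 full growth; inhibition rescues growth on 5-FOA so higher OD means more RAM inhibition.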 As to conditions: S. cerevisiae dse1pr::URA3 reporter, 5-FOA growth OD615, 2 d; at 50 µM; active compounds read high; analog-sensitive cbk1-as2 kinase mutant strain.
`O=C(NCc1ccccc1)C1=C[C@H](C2CC2)C[C@H](OCc2ccc(CO)cc2)O1`: the inhibition (commonly the drop in the measured response relative to a control, in per cent) is -0.5% (inactive).

In the case of `COCCN(C(=O)C(C)C)c1nnc(-c2ccc(C(C)(C)C)cc2)s1`, the inhibition was 19.7% (active).

As for `COCCCNC(=O)/C=C/c1ccc(OCc2c(F)cccc2Cl)cc1`, the inhibition is 0.89% (inactive).

For the molecule `FC(F)(F)c1cnc(Oc2ccccc2-c2nnc(-c3ccc(Cl)cc3)o2)c(Cl)c1`, the inhibition was 4.37% (inactive).

Turning to `COc1ccc(OCC(=O)OCC(=O)Nc2ccc(S(=O)(=O)N3CCCCC3)cc2)cc1`, the inhibition was 4.54% (inactive).

`N#Cc1ccc(-c2ccc(Cl)cc2)nc1Oc1ccc(F)cc1`: the inhibition is 3.94% (inactive).

As for `COC(=O)c1ccccc1NC(=O)Cn1nc(C(F)(F)F)c2c1CCC2`, the inhibition is 5.65% (inactive).

With `Cc1ccc(-c2csc(N(Cc3ccco3)C(=O)c3cccs3)n2)cc1`, the inhibition was 8.42% (active).

Take `COCc1c(C(=O)OCc2c(C)noc2C)oc2ccccc12`: the inhibition was 0.88% (inactive).

Regarding `O=C(CNC(=O)c1cc2c(s1)CCC2)Nc1ccccc1Br`, the inhibition is 1.93% (inactive).

For `COc1cc(NC(=S)N2CCCC(C)C2)cc(OC)c1OC` (stereo not drawn), the inhibition is 2.19% (inactive).

`Cc1ccc(NC(=O)CN(C)CC(=O)Nc2cccc(F)c2)cc1[N+](=O)[O-]`: the inhibition was 1.7% (inactive).

`Cc1ccc(NC(=O)CN2CCCCC2)c2c1CC(C)(C)O2`: the inhibition is 0.63% (inactive).

Consider `CCOc1ccccc1NC(=O)CCc1ccc(C)o1`, for which the inhibition was 1.75% (inactive).

As for `COc1ccc2cc(CCl)c(Cl)nc2c1`, the inhibition was 0.27% (inactive).

As to `O=C(COc1ccccc1)NCc1ccc2c(c1)OCO2`, the inhibition was 3.27% (inactive).

For `COc1cc(CN(C)Cc2nc3cc(C(F)(F)F)ccc3c(=O)[nH]2)ccc1OC(F)F`, the inhibition was 2.67% (inactive).

With `Cc1ccc(NC(=O)COc2ccc(-n3ccnc3)cc2)cc1Cl`, the inhibition is 19.6% (active).

On to `Cc1ccsc1C1C(C#N)=C(N)OC2=C1C(=O)CC(C)(C)C2` (stereo not drawn), for which the inhibition was 1.24% (inactive).

On to `Cc1ccccc1OC/C(O)=C(\C#N)c1nc2ccccc2[nH]1`, for which the inhibition was 10.3% (active).

As to `Cc1cc2[nH]ncc2cc1NC(=S)NC(=O)c1ccccc1`, the inhibition was 3.3% (inactive).

Turning to `CC1CCN(C(=S)c2cccc(O)c2)CC1`, the inhibition is 0.5% (inactive).

For `COc1ccc(CCN(C)CCN2C(=O)c3ccccc3C2=O)cc1OC`, the inhibition is -0.11% (inactive).

For the molecule `CC(C)(C)C(=O)N(Cc1ccccc1)c1ccccn1`, the inhibition is -0.12% (inactive).

Turning to `C/C(=N\NC(=O)c1cccnc1)c1ccc(-n2ccnc2)cc1`, the inhibition was 2.36% (inactive).

On to `C=CCn1c(-c2ccc(Cl)cc2)ccc(C#N)c1=O`, for which the inhibition is 10.6% (active).

Take `CCn1c(SCC(=O)Nc2ccc(S(=O)(=O)Nc3onc(C)c3C)cc2)nnc1-c1ccccc1`: the inhibition was 4.88% (inactive).

As to `Cc1ccc(C(=O)/C=C/c2c(C)nn(-c3ccccc3)c2Cl)cc1`, the inhibition was 14.1% (active).

As for `COc1ccc(C)cc1NC(=O)C(Sc1ccccc1)c1ccccc1` (stereo not drawn), the inhibition was 12% (active).

As for `CCOC(=O)c1c(NC(=O)CNC2CCCc3ccccc32)sc(C(N)=O)c1C` (stereo not drawn), the inhibition was 3.87% (inactive).

For `Cc1ccc(S(=O)(=O)NNC(=O)Nc2cccc3ccccc23)cc1`, the inhibition is 8.69% (active).

Regarding `CCn1c(SCC(=O)N/N=C/C=C/c2ccccc2[N+](=O)[O-])nnc1-c1ccccc1`, the inhibition is 0.99% (inactive).

For `O=C(COC(=O)/C=C/c1nc2ccccc2s1)Nc1ccccc1Oc1ccccc1`, the inhibition was 14.3% (active).

As for `O=C(Nc1ccc2c(c1)CCC2)c1ccc(Br)s1`, the inhibition was 1.86% (inactive).

Take `Cc1cccc(C(=O)c2cccc(C)c2)c1`: the inhibition was 1.11% (inactive).

`Cc1ccc2nc(COc3ccc(N(C)S(=O)(=O)c4ccccc4)cc3)cc(=O)n2c1`: the inhibition is 2.17% (inactive).

Regarding `O=C(Nc1cc(S(=O)(=O)N2CCOCC2)ccc1Cl)c1cc(=O)c2ccccc2o1`, the inhibition was 1.91% (inactive).

In the case of `COc1cccc(NC(=S)NC(=O)c2c(Cl)c(C)nn2C)c1`, the inhibition was 8.92% (active).

Take `O=C(NC(=S)Nc1ccc(NC(=O)c2cccs2)cc1)c1ccc([N+](=O)[O-])cc1`: the inhibition is 2.93% (inactive).

Consider `COc1ccc(Cl)cc1NC(=O)CNc1ccccc1F`, for which the inhibition is -1.15% (inactive).

Turning to `Cc1ccc(-n2c(SCC(=O)N/N=C/C=C/c3ccccc3[N+](=O)[O-])nc3ccccc3c2=O)cc1`, the inhibition is 10.3% (active).

With `COc1ccc(CCNc2cc(C)nc3c(-c4ccc(Cl)cc4)c(C)nn23)cc1OC`, the inhibition was -0.42% (inactive).

As to `COc1ccc(NC(=O)C2CCCN(S(=O)(=O)c3cccc4cccnc34)C2)cc1` (stereo not drawn), the inhibition is 9.02% (active).

On to `C/C=C(\C)C(=O)NCCN1C2=NC[C@H](Cc3ccc(O)cc3)N2C[C@@H]1Cc1ccc(OC)cc1`, for which the inhibition was -1.63% (inactive).

Regarding `Cc1ccc(C2CC(=O)NC(SCC(=O)OCc3ccccc3)=C2C#N)o1` (stereo not drawn), the inhibition is 0.38% (inactive).

Turning to `Brc1ccc(C2=CC(c3ccco3)n3ncnc3N2)cc1` (stereo not drawn), the inhibition was 0.23% (inactive).

For the molecule `Cc1ccnc(NS(=O)(=O)c2ccc(NC(=O)c3ccc(S(=O)(=O)N(C)C)cc3)cc2)n1`, the inhibition was -0.41% (inactive).

In the case of `O=C(CSc1ccc(-c2ccccc2)nn1)NCC1CCCO1` (stereo not drawn), the inhibition is 2.21% (inactive).

In the case of `CCC(C)(C)n1nnnc1C(c1cccs1)N1CCN(Cc2ccccc2)CC1` (stereo not drawn), the inhibition is 0.11% (inactive).

Take `COc1ccc2c(c1)CCc1c(C(=O)Nc3c(C)n(C)n(-c4ccccc4)c3=O)noc1-2`: the inhibition was 3.23% (inactive).

In the case of `COC(=O)[C@H](C)[C@H]1C[C@]1(C)[C@H](NC(=O)OCc1ccccc1)c1ccccc1`, the inhibition is 8.31% (inactive).

For the molecule `COc1ccc(C2=CC(c3cccc(OC)c3)n3nnnc3N2)cc1` (stereo not drawn), the inhibition is 5.23% (inactive).

As for `CCc1c(C)nc2c(OC)cccc2c1Cl`, the inhibition was 0.88% (inactive).

As for `COCCCNc1nc2c(-c3cccc(C(F)(F)F)c3)nnn2c2ccccc12`, the inhibition was 4.26% (inactive).

Regarding `O=C(c1ccc(Cl)c([N+](=O)[O-])c1)N1CCN(c2ccccc2)CC1`, the inhibition is -1.05% (inactive).

For the molecule `O=C1/C(=C/c2cccs2)CCc2ccccc21`, the inhibition was -0.39% (inactive).

Consider `COc1ccc(OCc2cccc(C(=O)N3CCCC3)c2)cc1`, for which the inhibition is -0.11% (inactive).

For `CC(=O)NC(Cc1ccc(F)c(F)c1)C(=O)NC1CCN(C(=O)c2ccc(C)cc2)CC1` (stereo not drawn), the inhibition was 0.5% (inactive).

As to `CCN(CC)Cc1nc2sc(C)c(C)c2c(=O)[nH]1`, the inhibition was 2.28% (inactive).

With `O=C(COC(=O)c1ccccc1C(=O)N1CCN(c2ccccc2)CC1)NCc1ccccc1`, the inhibition was 1.15% (inactive).

Take `COc1cc(CN2CCN(Cc3ccc(C)cc3)CC2)c([N+](=O)[O-])cc1OC`: the inhibition is -0.12% (inactive).

Turning to `CC(/C=N/NC(=O)c1cc(-c2ccc3ccccc3c2)n[nH]1)=C\c1ccco1`, the inhibition was 2.36% (inactive).

Consider `CC(=O)Nc1ccc(SCC(=O)Nc2ccccc2Oc2ccccc2)cc1`, for which the inhibition was 1.01% (inactive).

`COC(=O)Cc1csc(/N=C/c2c(O)n(-c3cccc(C(F)(F)F)c3)c(=O)c3ccccc23)n1`: the inhibition was 8.86% (active).

As for `Cc1ccc(S(=O)(=O)Nc2nc(C)cc(-n3nc(C)cc3C)n2)cc1`, the inhibition was 2.7% (inactive).

For `Cn1c(=O)c2cc(S(=O)(=O)NCCC(=O)Nc3ccc(F)cc3F)ccc2n(C)c1=O`, the inhibition was 2.64% (inactive).

`CCOC(=O)c1c(NC(=O)c2ccc(Br)o2)sc2c1CCCC2`: the inhibition is 3.28% (inactive).

For the molecule `O=C(NCc1ccco1)c1nc(-c2ccccc2)n(-c2ccccc2)n1`, the inhibition was 0.66% (inactive).

On to `NC(N)=Nc1nc2ccc(Br)cc2c(=O)[nH]1`, for which the inhibition was -0.37% (inactive).

With `CCNC(=O)CSc1nc(-c2ccccc2)cs1`, the inhibition is 0.79% (inactive).

As for `O=C(COc1ccccc1)Nc1ccc(N2CCN(C(=O)c3cccs3)CC2)cc1`, the inhibition was 6.82% (inactive).

Turning to `COc1ccc(NC(=O)/C(C#N)=C\c2cc(OC)c(OCc3ccc(C(=O)O)cc3)cc2Br)cc1`, the inhibition is 8.75% (active).

`CC(C)c1csc(CN2CCC(CO)(Cc3ccccc3)CC2)n1`: the inhibition was 1.22% (inactive).

With `CCOC(=O)CNc1nc(Cl)nc(Nc2ccccc2)n1`, the inhibition was 5.04% (inactive).

On to `O=C(NCc1ccccc1)C1=C[C@@H](c2ccc(C(F)(F)F)cc2)C[C@@H](OCc2ccc(CO)cc2)O1`, for which the inhibition is 12.2% (active).

`O=C1c2cccc(OCC(=O)N3N=C(c4cccs4)CC3c3ccc(F)cc3)c2CCN1Cc1ccccc1` (stereo not drawn): the inhibition is 9.86% (active).

Regarding `CCOc1cc(/C=N/O)cc(Br)c1OC`, the inhibition is 0.34% (inactive).

`COc1ccc(/C=C2\CCCC3C2=NN(C(=O)c2scnc2C)C3c2ccc(OC)cc2)cc1` (stereo not drawn): the inhibition was 8.89% (active).

Consider `COc1ccc(-n2cnnc2SCC(=O)Nc2cccc([N+](=O)[O-])c2)cc1`, for which the inhibition was 1.48% (inactive).

Regarding `Cc1cccc(OCCNC(=O)CSc2ccc(C(F)(F)F)cc2[N+](=O)[O-])c1`, the inhibition was 3.14% (inactive).

As to `CCn1c(=O)cc(O)c2ccccc21`, the inhibition is -0.4% (inactive).

Consider `N/C(=N\OC(=O)Cc1ccc([N+](=O)[O-])cc1)c1ccccn1`, for which the inhibition was 1.23% (inactive).

`N/C(=N\OC(=O)COc1ccc([N+](=O)[O-])cc1)c1ccc(Br)cc1`: the inhibition was 2.29% (inactive).

With `CCOC(=O)c1cc2sccc2n1Cc1ccc(C#N)cc1`, the inhibition was 8.47% (active).

Take `Cc1nn(C)c(C(=O)NNC(=S)NC2CCCCC2)c1Cl`: the inhibition is 0.28% (inactive).

In the case of `CCO/N=C(/C)c1c(O)cc(-c2ccccc2)n(-c2ccccc2)c1=O`, the inhibition is 4.11% (inactive).

As for `Cc1ccc(C(=O)N/C(=C/c2cccs2)C(=O)NCC2CCCO2)cc1` (stereo not drawn), the inhibition is 0.13% (inactive).

As to `Cc1cnc(NC(=O)CSc2nnc(-c3ccc(Cl)cc3Cl)n2N)s1`, the inhibition was 2.06% (inactive).

On to `Cc1ccc(S(=O)(=O)NC(C(=O)N2CCOCCOCCOCCOCC2)c2ccccc2)cc1` (stereo not drawn), for which the inhibition is 2% (inactive).

On to `COCCn1c(C)cc(C(=O)COC(=O)/C=C/c2cccc(OC)c2)c1C`, for which the inhibition is 8.25% (inactive).

Consider `CC(NC(=O)COC(=O)C1CCN(S(=O)(=O)c2ccccc2C(F)(F)F)CC1)c1ccccc1` (stereo not drawn), for which the inhibition was 8.48% (active).

In the case of `Cc1ccc(S(=O)(=O)NC(C)C(=O)Nc2ccccc2C(=O)N2CCCC2)cc1` (stereo not drawn), the inhibition is 0.67% (inactive).

With `O=C(Nc1ccnc(-c2ccncc2)n1)c1cccs1`, the inhibition was -0.85% (inactive).
